Test results from ChEMBL document CHEMBL3988442, “University of Dundee, Small-Polar-MMV Screening Library” (2021).
For part of these data: Potency and affinity values are given separately.

How the values were obtained:
Set-up in all cases: scale not given: direction of the effect not stated beside the values
[1] = target: Protein translocase subunit SecA (Escherichia coli (strain K12)) (UniProt P10408); assay: Assay to Identify E. coli SecA ATPase Inhibitors; assay type: functional; conditions: 30 µM
Chain of Protein translocase subunit SecA (Escherichia coli (strain K12)) (P10408 whole entry): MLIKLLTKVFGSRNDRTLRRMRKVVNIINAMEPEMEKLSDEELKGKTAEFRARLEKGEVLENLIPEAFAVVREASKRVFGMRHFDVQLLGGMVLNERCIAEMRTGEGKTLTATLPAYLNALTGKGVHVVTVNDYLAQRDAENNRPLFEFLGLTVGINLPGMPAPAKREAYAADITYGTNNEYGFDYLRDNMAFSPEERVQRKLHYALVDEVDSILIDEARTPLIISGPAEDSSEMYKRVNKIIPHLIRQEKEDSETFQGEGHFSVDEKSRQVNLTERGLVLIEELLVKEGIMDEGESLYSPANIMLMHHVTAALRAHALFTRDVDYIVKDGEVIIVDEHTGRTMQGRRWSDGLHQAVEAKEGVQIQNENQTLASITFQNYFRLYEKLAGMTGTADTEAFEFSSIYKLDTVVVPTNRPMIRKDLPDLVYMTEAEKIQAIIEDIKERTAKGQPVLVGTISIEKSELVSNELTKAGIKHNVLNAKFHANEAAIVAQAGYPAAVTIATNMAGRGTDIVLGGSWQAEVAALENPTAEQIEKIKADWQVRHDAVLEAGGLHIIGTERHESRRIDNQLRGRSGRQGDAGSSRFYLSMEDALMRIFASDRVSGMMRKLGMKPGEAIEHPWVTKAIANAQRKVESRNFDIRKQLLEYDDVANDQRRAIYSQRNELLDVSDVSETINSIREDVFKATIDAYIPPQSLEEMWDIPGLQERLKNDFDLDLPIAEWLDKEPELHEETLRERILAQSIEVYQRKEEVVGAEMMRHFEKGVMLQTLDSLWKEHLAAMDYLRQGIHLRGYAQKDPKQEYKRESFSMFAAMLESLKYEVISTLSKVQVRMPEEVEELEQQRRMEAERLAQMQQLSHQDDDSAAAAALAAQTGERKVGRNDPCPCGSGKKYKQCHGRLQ

[2] = target: T1, Ubiquitin-activating enzyme e1, putative (Leishmania donovani (strain BPK282A1)) (UniProt E9BSI1); assay: Leishmania donovani Ubiquitin Activating Enzyme (LdE1); assay type: functional; conditions: 30 µM
T1 sequence (whole entry): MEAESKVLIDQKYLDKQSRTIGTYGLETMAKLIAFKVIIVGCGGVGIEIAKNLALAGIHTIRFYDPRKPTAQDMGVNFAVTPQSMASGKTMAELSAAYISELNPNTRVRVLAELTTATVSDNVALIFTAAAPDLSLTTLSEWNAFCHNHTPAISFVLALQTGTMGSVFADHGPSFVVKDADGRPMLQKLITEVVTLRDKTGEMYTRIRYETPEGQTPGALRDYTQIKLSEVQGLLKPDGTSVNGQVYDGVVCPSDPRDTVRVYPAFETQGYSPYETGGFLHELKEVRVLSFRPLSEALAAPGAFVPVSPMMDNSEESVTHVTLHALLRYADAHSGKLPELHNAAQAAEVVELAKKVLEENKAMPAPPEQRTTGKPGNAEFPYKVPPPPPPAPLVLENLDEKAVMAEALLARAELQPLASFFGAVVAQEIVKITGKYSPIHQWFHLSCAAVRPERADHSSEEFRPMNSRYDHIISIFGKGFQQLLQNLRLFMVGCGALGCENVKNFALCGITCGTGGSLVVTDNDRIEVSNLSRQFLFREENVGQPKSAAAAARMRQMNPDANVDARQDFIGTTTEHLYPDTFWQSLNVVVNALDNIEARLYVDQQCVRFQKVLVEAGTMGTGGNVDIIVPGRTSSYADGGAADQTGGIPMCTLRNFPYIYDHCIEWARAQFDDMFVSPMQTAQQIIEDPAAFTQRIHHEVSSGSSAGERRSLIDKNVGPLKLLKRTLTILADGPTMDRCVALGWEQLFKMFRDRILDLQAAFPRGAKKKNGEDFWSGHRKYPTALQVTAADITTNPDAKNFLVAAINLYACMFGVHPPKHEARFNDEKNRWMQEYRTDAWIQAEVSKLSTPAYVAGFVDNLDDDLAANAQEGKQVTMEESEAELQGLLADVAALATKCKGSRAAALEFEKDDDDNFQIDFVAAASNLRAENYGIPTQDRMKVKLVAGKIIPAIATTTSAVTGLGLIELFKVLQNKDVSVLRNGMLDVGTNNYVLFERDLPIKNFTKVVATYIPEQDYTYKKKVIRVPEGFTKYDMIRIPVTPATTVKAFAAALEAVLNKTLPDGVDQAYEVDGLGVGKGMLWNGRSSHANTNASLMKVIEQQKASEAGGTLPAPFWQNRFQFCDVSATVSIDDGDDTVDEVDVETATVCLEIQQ

[3] = target: Sialic acid-binding Ig-like lectin 9 (Homo sapiens) (UniProt Q9Y336); assay: Hs-Siglec9 ALPHAscreen SOP 20170721; conditions: 10 µM
Chain of Sialic acid-binding Ig-like lectin 9 (Homo sapiens) (Q9Y336 whole entry): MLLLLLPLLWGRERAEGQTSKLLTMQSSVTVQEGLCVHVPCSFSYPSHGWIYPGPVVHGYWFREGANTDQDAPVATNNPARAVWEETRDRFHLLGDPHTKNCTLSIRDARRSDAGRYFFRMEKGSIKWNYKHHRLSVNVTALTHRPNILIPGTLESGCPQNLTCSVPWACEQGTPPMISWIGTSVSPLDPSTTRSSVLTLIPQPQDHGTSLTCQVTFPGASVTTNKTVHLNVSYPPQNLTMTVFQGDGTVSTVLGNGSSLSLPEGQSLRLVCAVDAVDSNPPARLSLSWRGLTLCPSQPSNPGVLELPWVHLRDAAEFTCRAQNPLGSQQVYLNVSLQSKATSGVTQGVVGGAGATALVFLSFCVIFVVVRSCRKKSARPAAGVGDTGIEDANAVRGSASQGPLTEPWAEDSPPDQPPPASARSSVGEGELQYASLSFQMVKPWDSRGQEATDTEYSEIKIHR

Trypanosoma cruzi = assay: Trypanosoma cruzi phosphomannomutase and mannose-1-phosphate guanylyltransferase assay; assay type: functional; conditions: 10 µM
[4] = target: T2, Arginase-2, mitochondrial (Homo sapiens) (UniProt P78540); assay: in vitro enzyme assay to detect the production of urea directly proportional to the activity of Arginase II; assay type: functional; conditions: 33.3 µM; note: in the data most compounds retested in dose-response had high values
T2 sequence (whole entry): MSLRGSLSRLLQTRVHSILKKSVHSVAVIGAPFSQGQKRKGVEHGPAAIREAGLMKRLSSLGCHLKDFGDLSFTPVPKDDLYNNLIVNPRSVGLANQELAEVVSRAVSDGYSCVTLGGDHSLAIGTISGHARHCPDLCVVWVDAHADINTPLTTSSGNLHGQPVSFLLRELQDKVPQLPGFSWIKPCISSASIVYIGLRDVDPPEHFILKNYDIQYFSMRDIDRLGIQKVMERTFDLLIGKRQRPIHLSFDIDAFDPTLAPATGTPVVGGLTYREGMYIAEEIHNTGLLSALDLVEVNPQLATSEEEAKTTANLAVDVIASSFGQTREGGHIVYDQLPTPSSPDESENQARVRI

[5] = target: T3, Proteasome subunit beta (Trypanosoma cruzi) (UniProt O96673); assay: Trypanosoma cruzi proteasome chymotrypsin-like activity (TcProtChymo) assay.; note: in the data most compounds retested in dose-response had high values; assay type: functional; conditions: 9.37 µM
T3 sequence (whole entry): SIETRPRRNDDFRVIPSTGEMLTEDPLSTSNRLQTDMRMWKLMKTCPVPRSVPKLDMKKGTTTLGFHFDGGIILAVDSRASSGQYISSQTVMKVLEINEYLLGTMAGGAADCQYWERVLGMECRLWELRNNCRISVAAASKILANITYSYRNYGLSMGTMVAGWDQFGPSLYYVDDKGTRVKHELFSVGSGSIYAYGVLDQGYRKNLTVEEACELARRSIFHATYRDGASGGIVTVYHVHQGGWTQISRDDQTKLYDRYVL

Homo sapiens = species: Homo sapiens; assay: To identify inhibition of the IFN signalling (Jak-Stat) pathway via expression of an eGFP reporter gene under the control of an IFN-stimulated response element (ISRE) containing MxA promoter.; assay type: functional; conditions: 30 µM
[6] = target: T4, Tyrosyl-tRNA synthetase, putative (Trypanosoma cruzi (strain CL Brener)) (UniProt Q4DSP6); assay: Trypanosoma cruzi tyrosyl tRNA synthetase (TcYRS) _High Tyrosine SOP; assay type: functional; conditions: 30 µM; note: in the data most compounds retested in dose-response had high values
T4 sequence (whole entry): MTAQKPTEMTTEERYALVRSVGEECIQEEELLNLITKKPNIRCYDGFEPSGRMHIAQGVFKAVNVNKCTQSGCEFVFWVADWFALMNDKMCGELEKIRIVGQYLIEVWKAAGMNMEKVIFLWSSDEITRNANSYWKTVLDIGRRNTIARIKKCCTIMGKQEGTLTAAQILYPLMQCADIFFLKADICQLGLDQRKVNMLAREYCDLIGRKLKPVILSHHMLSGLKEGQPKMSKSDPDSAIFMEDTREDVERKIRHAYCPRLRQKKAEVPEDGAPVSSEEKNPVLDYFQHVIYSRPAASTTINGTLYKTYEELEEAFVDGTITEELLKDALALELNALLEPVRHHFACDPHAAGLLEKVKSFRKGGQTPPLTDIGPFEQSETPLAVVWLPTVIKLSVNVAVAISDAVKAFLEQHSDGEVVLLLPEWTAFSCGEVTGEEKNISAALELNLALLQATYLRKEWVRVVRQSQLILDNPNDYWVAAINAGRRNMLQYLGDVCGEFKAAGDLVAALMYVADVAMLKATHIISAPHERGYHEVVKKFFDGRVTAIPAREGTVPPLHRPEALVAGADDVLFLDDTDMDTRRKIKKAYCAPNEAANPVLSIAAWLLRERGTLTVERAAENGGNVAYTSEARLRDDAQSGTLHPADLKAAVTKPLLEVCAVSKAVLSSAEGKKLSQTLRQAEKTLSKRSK

[7] = target: T4, Tyrosyl-tRNA synthetase, putative (Trypanosoma cruzi (strain CL Brener)); assay: Trypanosoma cruzi tyrosyl tRNA synthetase (TcYRS) SOP; assay type: functional; conditions: 30 µM
[8] = target: Chromo domain-containing protein 1 (Saccharomyces cerevisiae (strain ATCC 204508 / S288c) (Baker's yeast)) (UniProt P32657); assay: ScCHD-1 Enzyme Inhibition Assay; assay type: functional; conditions: 30 µM; note: in the data most compounds retested in dose-response had high values
Chain of Chromo domain-containing protein 1 (Saccharomyces cerevisiae (strain ATCC 204508 / S288c) (Baker's yeast)) (P32657 whole entry, the tested form may be a part): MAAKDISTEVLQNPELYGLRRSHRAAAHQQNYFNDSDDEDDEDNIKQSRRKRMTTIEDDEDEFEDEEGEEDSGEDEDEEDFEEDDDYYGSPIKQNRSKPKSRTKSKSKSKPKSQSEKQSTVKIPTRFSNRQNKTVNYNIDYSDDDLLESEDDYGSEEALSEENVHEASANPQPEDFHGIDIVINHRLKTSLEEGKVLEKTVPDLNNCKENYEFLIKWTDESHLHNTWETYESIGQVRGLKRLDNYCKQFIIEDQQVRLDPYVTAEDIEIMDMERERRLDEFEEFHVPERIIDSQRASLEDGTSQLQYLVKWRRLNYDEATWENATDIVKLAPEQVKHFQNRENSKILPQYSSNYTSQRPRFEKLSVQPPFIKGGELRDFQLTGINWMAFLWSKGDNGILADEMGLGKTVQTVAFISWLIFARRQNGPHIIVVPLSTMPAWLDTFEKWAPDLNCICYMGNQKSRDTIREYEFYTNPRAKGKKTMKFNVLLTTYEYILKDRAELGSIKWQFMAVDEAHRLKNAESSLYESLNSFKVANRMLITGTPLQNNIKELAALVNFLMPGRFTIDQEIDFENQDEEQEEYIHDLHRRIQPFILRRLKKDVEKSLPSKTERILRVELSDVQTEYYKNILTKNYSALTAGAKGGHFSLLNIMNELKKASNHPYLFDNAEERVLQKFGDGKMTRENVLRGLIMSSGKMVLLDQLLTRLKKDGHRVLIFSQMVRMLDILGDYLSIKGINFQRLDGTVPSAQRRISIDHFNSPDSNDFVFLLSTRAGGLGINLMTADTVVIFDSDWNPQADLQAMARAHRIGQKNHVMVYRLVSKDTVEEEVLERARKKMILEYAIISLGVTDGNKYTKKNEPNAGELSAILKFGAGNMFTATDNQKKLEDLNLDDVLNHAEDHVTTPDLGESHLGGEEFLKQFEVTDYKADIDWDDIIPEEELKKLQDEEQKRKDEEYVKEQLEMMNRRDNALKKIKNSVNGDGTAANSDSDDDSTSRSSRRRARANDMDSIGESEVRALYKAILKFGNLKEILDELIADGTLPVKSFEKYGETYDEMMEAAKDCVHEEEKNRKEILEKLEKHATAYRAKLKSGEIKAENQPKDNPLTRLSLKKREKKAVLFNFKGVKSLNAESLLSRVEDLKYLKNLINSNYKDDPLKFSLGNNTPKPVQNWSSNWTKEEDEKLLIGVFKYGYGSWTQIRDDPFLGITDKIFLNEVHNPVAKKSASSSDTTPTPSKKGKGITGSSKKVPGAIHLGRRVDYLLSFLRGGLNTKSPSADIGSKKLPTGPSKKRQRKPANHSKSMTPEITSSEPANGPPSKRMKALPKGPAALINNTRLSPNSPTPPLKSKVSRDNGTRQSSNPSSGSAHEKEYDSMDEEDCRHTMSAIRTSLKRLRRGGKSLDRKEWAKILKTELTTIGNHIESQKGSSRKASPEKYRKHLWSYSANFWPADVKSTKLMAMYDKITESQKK

[9] = target: AMP-activated protein kinase, AMPK (Homo sapiens) (UniProt P54646+O43741+P54619+Q9UGJ0+Q9Y478+Q13131+Q9UGI9); assay: AMP-dependent Kinase enzyme assay. An in vitro enzyme assay that detects ADP turnover that is directly proportional to AMPK activity. This uses naive AMPK that is activated during the assay with MK-8722; assay type: functional; conditions: 30 µM

Compound	Percent Effect [1]	Percent Effect [2]	Percent Effect [3]	Percent Effect (Trypanosoma cruzi)	Percent Effect [4]	Percent Effect [5]	Percent Effect (Homo sapiens)	Percent Effect [6]	Percent Effect [7]	Percent Effect [8]	Percent Effect [9]
COc1cccc(OC)c1C(=O)N1CCN(c2ccccc2F)CC1	0.59%	12%	0.141%	-4.34%	-6.2%	12.2%	46.4%	0%	-5%	-24.9%	
CN1CCN(CCO)C(=O)C12CCN(Cc1ccsc1)CC2	-2.2%	9.09%	-2.51%	-1.88%	1.83%	13.5%	-2.12%	3.87%	12.5%	-7.99%	
CN(C)c1cc(C(=O)N2CCCN(Cc3cscn3)CC2)ccn1	-2%	7.79%	1.09%	2.05%	6.76%	-4.39%	1.34%	6.86%	16.5%	-5.32%	
COCC1CC2(CCN(Cc3cnn(C)c3)CC2)CN1C(C)C (centres undefined)	-5.94%	6.49%	-6.16%	-2.82%	-4.45%	11.6%	2.36%	-2.63%	2.56%	-4%	
CCc1noc(C(C)N2CCC(N3CCCC3)CC2)n1 (centres undefined)	-9.65%	16%	8.32%	5.02%	-5.76%	7.38%	-3.75%	5.79%	12.8%	-10.6%	
Cc1cnn(CC2CCCN2C(=O)c2ccc(C(N)=O)cn2)c1 (centres undefined)	-5%	15.4%	2.02%	5.92%	2.05%	9.47%	12.1%	0.478%	13.2%	-6.88%	
NC(=O)C1(CCCc2cccnc2)CCCN(c2ncccn2)C1 (centres undefined)	-2.51%	4%	3.57%	-3.16%	0.885%	3.61%	8.71%	4.23%	5%	-13%	
Cc1ccc(Oc2ccc(NC(=O)NCC3CCOC3)cn2)cc1C (centres undefined)	-2.89%	10.3%	-3.96%	7.98%	6.97%	8.79%	-3.33%	4.31%	20.5%	-8.82%	
Cc1cccc(COc2ccc(C(C)N)cc2)c1 (centres undefined)											-5.16%
CCNC(=O)[C@@H]1C[C@H](NC(=O)Cc2ccsc2)CN1Cc1ccc(C)o1	-3.95%	13.5%	10.2%	9.02%	14.3%	20.9%	20.3%	7.98%	21.9%	80.5%	
CCc1ccc(CN2CCC3(CC2)NC(=O)CC3c2ccncc2)o1 (centres undefined)	-9.93%	6.49%	-0.747%	-3.21%	-5.26%	9.27%	-2.1%	0.526%	7.69%	-2.68%	
O=C(NCCc1cccnc1)N1CCCC1c1ccsc1 (centres undefined)	-6.89%	17.9%	-11.1%	5.73%	3.69%	6.74%	13.9%	5.26%	22.9%	-9.16%	
Cc1ccc(-c2nc(C(=O)N(C)CC(=O)N(C)C)cs2)c(C)c1											-3.64%
Cn1cc(CN2CCC3(CC2)CC(c2ccncc2)C(=O)N3)cn1 (centres undefined)	-3%	6.49%	-3.92%	-5.36%	2.02%	16.7%	-2.28%	3.68%	10.3%	-1.42%	
FC(F)(F)c1nc(NC2CCCC2)c2ccccc2n1	1.99%	-2.7%	-2.53%	-0.291%	5.94%	9.76%	45.1%	0.532%	-2.44%	35%	
CN(Cc1ccccc1-n1cccn1)C[C@@H]1CCCN2CCCC[C@H]12											-9.27%
O=C(CNc1ccc(OC2CCOC2)cc1)NCc1cccs1 (centres undefined)											9.41%
CN(C)CCCC(=O)NC1CC(C)(C)Cc2nc(C(C)(C)C)ncc21 (centres undefined)											8.49%
CCn1ccnc1CN(C)CC1CCCN1c1cccnn1 (centres undefined)	-2.58%	2.67%	-5.89%	0%	0.887%	20.8%	6.16%	5.79%	12.8%	-11.5%	
COc1ccc(CC(=O)N2C[C@@H]3COC[C@]3(CN(C)C)C2)cc1	-3.95%	-42.9%	3.29%	3.8%	-6.07%	1.15%	-12.9%	-26.8%	-43.6%	1.23%	
Cc1cc(CNC(=O)NCCCC(=O)N2CCc3ccccc32)no1											-2.98%
CNc1nc(C2CCCN2C(C)=O)nc2c1CCN(CC1CC1)C2 (centres undefined)	-3.68%	9.33%	5.24%	-0.197%	0.885%	12.2%	6.58%	3.17%	10%	-22.7%	
COc1ccc2c(c1)OCC(C(=O)NCc1nc3c(s1)CCCC3)C2 (centres undefined)											8.94%
NC(=O)c1csc(N2C[C@@H](CN3CCCCC3)[C@@H](CO)C2)n1											-3.06%
CCS(=O)(=O)CCN1CCC(N(C)Cc2noc(C(C)C)n2)C1 (centres undefined)	-8.69%	13%	9.47%	-1.87%	-0.205%	10.3%	10.2%	4.9%	11.8%	-6.07%	
O=C1COC2(CCN(C(=O)c3ccco3)CC2)CN1Cc1cccnc1	-3.74%	14.3%	-1.08%	-2.25%	-0.457%	3.86%	-5.38%	7.73%	15%	-5.67%	
c1ccc(CCN2CCC(OCC3CCCCO3)CC2)nc1 (centres undefined)											11.2%
CN(C)c1ccccc1C(=O)N1C[C@@H](CN2CCCCC2)[C@@H](CO)C1	-7.49%	2.7%	6.19%	7.27%	-5.25%	16.6%	-22.6%	3.72%	12.2%	-3.83%	
COc1ccc(CN2CCC3(CC(Nc4ccncn4)C3)C2)c(OC)c1 (centres undefined)	-3.35%	9.33%	5.58%	-2.76%	-3.54%	8.21%	5.35%	5.29%	7.5%	-20.7%	
COc1cccc(-n2nnc(C(=O)N3CCN(C)CC3C)c2C)c1 (centres undefined)	1.69%	25.6%	-23.9%	6.1%	-2.46%	13.4%	27.9%	3.35%	22.9%	12.3%	
